ATG4B inh: ATG4B (human) cysteine protease inhibition. Q9Y4P1. ATG4B cleavage of LC3-PLA2, NBD-HPC fluorescence, 1 h. inhibition, % at 8.33 µM. 340,000 compounds, 0.51% hits. AID 504462; in the data active = inhibition above about 40%
Mot1-301 SUMO: blocks SUMOylation pathway, rescuing yeast Mot1-301 growth; S. cerevisiae Mot1-301 growth rescue, ATP luminescence, 38.5C; percent above DMSO median, 100 means doubled; growth rescue, % at 18.8 µM; 320,000 compounds, 1% hits;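 active = every valid replicate shows activation above 250% relative to neutral control wells; inactive = the rest, any valid replicate at or below 250%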;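 note: OY570 slx delta 5 strain wells were the positive control but not used for scaling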
NadD inh: NadD (S. aureus) enzyme inhibition; purified NadD enzyme, colorimetric absorbance read-out; inhibition, % at 20 µM; 360,000 compounds, 0.78% hits; in the data active = inhibition above about 26%
Calb FLC: C. albicans growth modulation with fluconazole. growth inhibition, % (concentration not given with the values). C. albicans CaCi-2 (fluconazole-resistant clinical isolate) + fluconazole, Alamar Blue growth, 48 h. 300,000 compounds, 0.57% hits;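 active = growth inhibition above about 58% in most replicates, limit read from the data, passing the limit was not always enough; inconclusive = exactly half the replicates above a set limit; inactive = most replicates below a set limit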;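 note: all wells also contain fluconazole at 8 µg/ml as a sub-toxic cotreatment; 0% = median of DMSO wells and 100% = median of geldanamycin control wells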
FAS TE block: inhibitors of human fatty acid synthase thioesterase domain; P49327; recombinant FAS-TE, OMFH fluorogenic substrate, fluorescence endpoint; 360,000 compounds, 0.67% hits; inhibition, % at 15 µM;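 active = compounds whose normalised, plate-corrected inhibition of enzyme fluorescence in the single-dose primary screen is 50% or more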;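 note: 0% = DMSO with enzyme and 100% = substrate without enzyme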
ATG4B conf: ATG4B (human) inhibition, single-dose confirmed. shares compounds with ATG4B inh. inhibition, % at 8.33 µM. ATG4B protease fluorescent substrate cleavage assay. 320 compounds, 92% hits; in the data active = inhibition above about 39%
PLA2 ctr: PLA2 (human) inhibition in ATG4B counter-screen; inhibition, % at 8.33 µM; purified PLA2, NBD-C6-HPC fluorescence, 45 min; 1,600 compounds, 66% hits; shares compounds with ATG4B inh; in the data active = inhibition above about 50%
The depositor's hits bear a star; u = inconclusive; x = no result shown. Most compounds without a hit are left out; they make up all but 3.1% or so of the library.

SMILES	ATG4B inh	Mot1-301 SUMO	NadD inh	Calb FLC	FAS TE block	PLA2 ctr	others
O=C1CCC2(CCCC2)c2ccccc21	x	x	-1	x	-3	x
O=C(NCc1ccc(F)cc1)Nc1cccc(Cl)c1	67*	7	-4	-27	26	73*
O=C(Nc1nc(-c2ccc(Cl)cc2)cs1)NC1CCCCC1	64*	1	4	2	20	73*
Cc1ccc(-c2nc3ccccc3c(=O)n2O)cc1	5	-19	-5	5	0	x
Cc1occc1C(=O)N1CCCC(Nc2ccc(C(C)C)cc2)C1 (stereo not given)	50*	279	-1	-2	0	58*
Cc1onc(-c2ccccc2Cl)c1C(=O)NC(=S)NCC(=O)c1ccccc1	45*	x	4	5	31	47
Cc1nn(Cc2c(F)c(F)c(F)c(F)c2F)c(C)c1NC(=O)c1cccc(COc2ccc(Cl)cc2)c1	57*	-8	15	1	16	68*
COc1ccc(-n2c(C)c(C(C)=O)c3cc(OCC(N)=O)ccc32)cc1	50*	-1	-6	49	6	58*
Nc1c(C(=O)N/N=C/c2ccc(F)cc2)oc2nc(-c3ccccc3)cc(-c3ccco3)c12	-5	-27	11	-12	-9	x
Cc1cccc(C(=O)c2cnc3ccccc3c2-c2ccccc2)c1	57*	-18	-1	2	24	59*
Cc1ccccc1-c1ccc(C(=O)NCc2ccccc2)o1	2	19	-4	7	12	x
CC(=O)c1cc2c(C)c(C(=O)c3ccccc3)oc2cc1O	40*	x	-11	18	32	-6
CCCCNC(=S)N(C)/N=C/c1ccc(F)cc1	10	1	-2	-5	31	x
Cc1ccc(-c2csc(NC(=O)c3ccccc3F)c2C(=O)O)cc1	55*	-10	-1	1	-5	58*
CCOC(=O)c1ccc(N=C2SC(C(=O)Nc3ccc(C(=O)O)cc3)CC(=O)N2Cc2cccs2)cc1 (stereo not given)	55*	-13	19	6	-2	55*
Cc1ccc(-n2c(-c3ccco3)nc3c(cnn3-c3ccccc3C)c2=O)cc1	-15	-13	-1	0	5	x
CCn1c(O)c(N=NC(=O)c2ccc(CSc3nncn3C)cc2)c2ccccc21	-11	-11	9	-10	-7	x
O=C(NCC1CCCN1S(=O)(=O)c1cccs1)c1c(F)cccc1F (stereo not given)	1	5	3	-8	0	x
NC(=O)c1ccc(N2CCN(c3ccccc3F)CC2)c([N+](=O)[O-])c1	45*	2	1	6	-2	50*
COc1cc(/C=C/C(=O)OCC(=O)Nc2cc(S(=O)(=O)N3CCCC3)ccc2Cl)cc(OC)c1OC	-4	12	4	x	21	x
COCCNC(=O)/C(C#N)=C/c1c(N2CCN(c3ccccc3)CC2)nc2c(C)cccn2c1=O	40*	0	-3	2	16	45	ATG4B conf=65*
Cc1cc(C)c(OCC(=O)N2CC=C(c3ccccc3)CC2)c(C)c1	-4	-3	-5	-10	11	x
Cc1ccc2c(c1)[C@H]1[C@H](CO2)[C@H](c2ccccc2)[C@]2(C)C(=O)NCC(=O)N12	-15	18	-3	x	-11	x
C[C@@H]1CN([C@@H](C)CO)C(=O)CCCn2nncc2CO[C@H]1CN(C)Cc1cccc2c1OCCCO2	x	x	3	x	-6	x
CC(=O)N(CCc1ccccc1)Cc1cc2ccc(C)c(C)c2[nH]c1=O	4	-6	-1	20	3	x
SMILES	ATG4B inh	Mot1-301 SUMO	NadD inh	Calb FLC	FAS TE block	PLA2 ctr	others
O=C(C1=C(Nc2ccccc2)c2ccccc2S(=O)(=O)N1)c1ccccc1	74*	4	2	35	23	83*
O=C(CCCn1c(=S)[nH]c2cc3c(cc2c1=O)OCO3)N1CCN(c2ccc(F)cc2)CC1	56*	-4	22	9	38	48	ATG4B conf=59*
COC(=O)/C=C1\SC(=Nc2ccc(Cl)c(Cl)c2)NC1=O	79*	14	0	-14	1	28	ATG4B conf=79*
COc1ccc(C(CNC(=O)C(C)Sc2ccccc2)N2CCOCC2)cc1 (stereo not given)	-4	x	-3	x	-7	x
O=C(CSc1nc2c(c(=O)n1-c1ccc(Cl)cc1)SCC2)Nc1nccs1	61*	66	7	x	4	80*
Cc1ccc(OCc2nnc(SCC(=O)c3ccccc3)n2-c2ccccc2)cc1	74*	-19	6	13	28	78*
O=C(c1cc(COc2c(F)cccc2F)on1)N1CCC(c2ccccc2Cl)C1 (stereo not given)	40*	21	1	u	40	55*
COc1ccc(-c2csc(NC(=O)C3CC(=O)N(c4ccc5c(c4)OCCO5)C3)n2)cc1 (stereo not given)	-17	-12	15	-14	-10	x
O=[N+]([O-])c1ccc(-[n+]2nc(-c3ccccc3)nn2-c2ccccc2)cc1	-2	-23	2	-6	-1	x
CC1CCCN(C(=O)c2ccc(COc3ccccc3Br)cc2)C1 (stereo not given)	61*	-6	-1	22	17	69*
O=C(O)c1ccc(-c2ccc(/C=c3/sc4nc5ccccc5n4c3=O)o2)cc1Cl	50*	122	19	6	-2	19	ATG4B conf=82*
CCCn1nc(C(=O)N(C)CC(=O)Nc2ccc(OCC)c(OCC)c2)c2ccccc2c1=O	-7	14	2	x	-3	x
CC(C)c1ccc(NC2CCCN(C(=O)c3ccsc3)C2)cc1 (stereo not given)	77*	9	3	-1	2	78*
C[C@H](CO)N1C[C@H](C)[C@@H](CN(C)S(=O)(=O)c2ccccc2)Oc2ccc(NC(=O)Nc3ccccc3)cc2C1=O	-11	2	7	x	6	x
O=[N+]([O-])c1ccc(Oc2cccc(C(F)(F)F)c2)nc1	-4	13	-1	1	-6	x
O=C(CSc1nnc(COc2ccc(Cl)cc2)n1Cc1ccco1)c1ccccc1F	44*	1	2	7	21	34	ATG4B conf=57*
CC(OC(=O)CCCN=C1NS(=O)(=O)c2ccccc21)C(=O)Nc1ccccc1[N+](=O)[O-] (stereo not given)	1	x	-5	-1	-6	x
N#Cc1ccc(OCc2nnc(SCC(=O)c3ccccc3)n2-c2ccccc2)cc1	46*	9	0	7	10	57*
Cc1nn(-c2ccccc2)cc1C(c1c(N)[nH]c(=S)[nH]c1=O)c1c(N)[nH]c(=S)[nH]c1=O	46*	1	4	19	-1	-22
O=C(Nc1nnc(CSCc2ccccc2F)s1)c1cccc([N+](=O)[O-])c1	51*	1	5	4	24	58*
Oc1ccccc1CN(Cc1ccco1)CC(O)COCc1ccc(Cl)cc1 (stereo not given)	40*	-12	-5	-1	20	28
Cc1cc(NC(=O)CSc2nc3c(sc4ccccc43)c(=O)n2CCCN2CCOCC2)n[nH]1	1	-12	4	-13	-6	x

From PubChem
